The entries come from a sample that favours hits as a whole.
IL1B secr inh: inflammasome signaling inhibition, IL-1 beta readout; 360,000 tested, 4.7% active; THP-1 LPS/ATP IL-1B secretion, AlphaLISA, 16 h; stronger effect = lower value; activity change, % at 57.5 µM; in the data active = activity change below about -50%; inconclusive = mostly about -30% to -49%
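THP-1 cells pretreated 1 hr with compounds (up to 57.5 uM final), then stimulated with LPS (250 ng/mL final) plus ATP (1.25 mM final); secreted IL-1B measured by AlphaLISA after 16 hr, decreased signal indicating inhibition.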
TDP1 cell CPT: growth inhibition of DT40 Tdp1-/-;hTDP1 cells with camptothecin (screen for TDP1 inhibitors); chicken DT40 Tdp1-/-;hTDP1 cells + 20 nM CPT, ATP luminescence, 48 h; Potency, µM (titrated, usually from 46.2 µM), for the others: top-dose activity change, negative = growth inhibition, hits mostly inhibitors; 420,000 tested, 12% active; also: potency is read from the fitted curve at half-maximal effect; nearly all actives have a fitted effect of over 55% in size
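Chicken DT40 Tdp1-/- cells complemented with human TDP1, 400 cells/well, exposed to compounds plus 20 nM camptothecin for at least 48 h at 37 C; viability read as ATP content by CellTiter-Glo luminescence.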
12-LOX inh: inhibitors of human 12S-lipoxygenase ALOX12 | AID 1671190 | purified 12hLO, xylenol orange hydroperoxide absorbance | P18054 | Potency, µM (titrated, usually from 108 µM), for inactives: at the highest dose activity change, negative = inhibition, actives largely listed as inhibitors | 580,000 tested, 1.1% active; also: potency is read from the fitted curve at half-maximal effect
Target sequence (P18054 whole entry, looked up): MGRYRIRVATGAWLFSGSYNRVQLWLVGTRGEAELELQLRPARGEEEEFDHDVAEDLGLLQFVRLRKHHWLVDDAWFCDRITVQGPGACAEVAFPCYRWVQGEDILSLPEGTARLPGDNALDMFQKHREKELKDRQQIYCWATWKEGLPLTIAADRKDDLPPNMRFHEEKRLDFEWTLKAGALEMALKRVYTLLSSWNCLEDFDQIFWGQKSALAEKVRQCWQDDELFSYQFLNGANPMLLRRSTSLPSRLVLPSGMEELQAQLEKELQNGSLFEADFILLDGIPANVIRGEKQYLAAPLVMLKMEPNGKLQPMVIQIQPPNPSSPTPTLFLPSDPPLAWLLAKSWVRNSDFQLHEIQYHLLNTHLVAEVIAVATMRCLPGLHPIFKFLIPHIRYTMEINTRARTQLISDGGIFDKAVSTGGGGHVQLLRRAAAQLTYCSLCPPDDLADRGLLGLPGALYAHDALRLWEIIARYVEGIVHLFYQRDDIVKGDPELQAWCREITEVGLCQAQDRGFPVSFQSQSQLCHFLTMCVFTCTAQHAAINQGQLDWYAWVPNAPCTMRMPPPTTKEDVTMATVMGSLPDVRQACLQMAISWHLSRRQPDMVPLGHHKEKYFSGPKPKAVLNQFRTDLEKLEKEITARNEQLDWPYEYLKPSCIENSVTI
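Purified human 12hLO (150 nM final) in 25 mM Hepes, 0.01% Triton X-100, pH 7.0 was preincubated 15 min at room temperature with compound. Then 40 uM arachidonic acid was added, 30 min. Hydroperoxide was read by Fe-XO absorbance ratio 573/405 nm.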
HT1080NT lethal: kills 2HG-producing HT-1080-NT fibrosarcoma cells; HT-1080-NT fibrosarcoma viability, CellTiter-Glo ATP luminescence, 48 h; Potency, µM (highest dose often 46.1 µM), for the others: at the highest dose activity, negative = less viability, actives largely listed as cytotoxic; 360,000 tested, 1.6% active;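 also: NT is the 2HG producing partner of a matched IDH1 knockdown line; potency is read from the fitted curve at half-maximal effect; 0% = DMSO-treated cells and -100% = media-only wells without cells; nearly all actives have a fitted effect of over 55% in size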
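Fibrosarcoma NT cells, 750 per well in 5% FBS RPMI, were exposed to compound for 48 hours. Viability: CellTiter-Glo luminescence.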
HT1080 IDH1KD tx: kills HT-1080 cells with IDH1 knockdown | HT-1080 IDH1 knockdown viability, ATP luminescence, 48 h | Potency, µM (top dose mostly 46.1 µM), inactives show top-dose activity, negative = toxicity, most hits filed as cytotoxic | 360,000 tested, 2% active | AID 686971;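 also: potency is read from the fitted curve at half-maximal effect; 0% = DMSO wells and -100% = cell-free medium wells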
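Assay cells: HT-1080 with IDH1 knockdown, 750 per well, RPMI/5% FBS. Exposure: 48 h at 37 °C following 2 h pre-incubation. Read: CellTiter-Glo luminescence; fitted concentration-response, curve class assigned.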
TDP1 cell noCPT: qHTS for Inhibitors of human tyrosyl-DNA phosphodiesterase 1 (TDP1): qHTS in cells in absence of CPT | DT40 Tdp1-/- hTDP1 cells, no CPT, ATP luminescence, 48 h | Potency, µM (series often up to 46.2 µM), without a hit: top-dose activity change, negative = growth inhibition, hits mostly inhibitors | 420,000 tested, 15% active; also: potency is read from the fitted curve at half-maximal effect; nearly all actives have a fitted effect of over 55% in size
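Growth kinetics read by CellTiter-Glo luminescence after ≥48 hr at 37 °C. Cells: DT40 Tdp1-/- stably carrying human TDP1, 400 per well, compound exposure in the absence of CPT (DMSO vehicle).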
An asterisk follows results filed as active; ? = inconclusive; nt = not tested or not shown; [ ] = dose if it differs, or a comment. Unless noted, calls follow the shape of the dose curve; as a rule, active = well fitted curve in the direction sought with a large enough effect; inconclusive = small, poorly fitted or top-dose-only effect, or another doubt; inactive = no such curve, though single readings can be large; an effect the other way counts as inactive or inconclusive. Unless noted, % is scaled to controls: 0 for no effect and ±100 for the full control effect.

SMILES	IL1B secr inh	TDP1 cell CPT	12-LOX inh	HT1080NT lethal	HT1080 IDH1KD tx	TDP1 cell noCPT
O=C(C1CCCCC1)N1C[C@H](n2cc(-c3ccc(F)cc3)nn2)[C@@H](O)C[C@@H]1c1ccc(Cl)cc1	-56.0*	?	-41.4%	?	?	16.4µM*
COc1ccc(-c2sc3cc4c(cc3c2-c2ccc3c(c2)OCCO3)OCO4)cc1	12.9	?	-2.0%	10.8%	7.0%	?
O=C(CN1CC[n+]2c(-c3ccccc3)csc21)c1ccc(Br)cc1	-54.1*	2.91µM*	?	20.6µM*	-0.3%	2.06µM*
CCCc1c(C)nc2ccc(C)cc2c1SCCC(=O)O	nt	nt	-4.6%	nt	nt	nt
O=C1NCC(c2ccccc2)C1C(=O)N/N=C/c1ccc(Cl)s1 (stereo not drawn)	-17.9	6.5%	-2.3%	-3.3%	0.4%	6.9%
CC(C)(C)c1ccc(C(=O)N2CCC2(C)C(=O)Nc2ccc3nc[nH]c3c2)cc1 (stereo not drawn)	-17.7	14.6µM*	nt	-4.6%	-22.2%	18.4µM*
CCc1nnc(N/N=C/c2c(C)[nH]c3ccccc23)n1N	5.7	-14.4%	31.6µM*	-21.9%	-2.6%	-6.6%
COc1cc(C(=O)NCc2cccnc2)ccc1OCC(=O)Nc1cccc(C(F)(F)F)c1	-6.6	5.17µM*	6.1%	?	-26.3%	3.66µM*
Cc1cc(C(C)(C)C)oc1C(=O)N(CC(=O)NC1CCCC1)c1c(C)cccc1C	-27.3	11.6µM*	-29.1%	?	?	5.17µM*
Cc1nc(C)c(C(=O)N2CCCC(c3nn(C)c(=O)n3-c3ccccc3)C2)s1 (stereo not drawn)	nt	nt	39.6%	nt	nt	nt
CC(=O)c1cc(CN2CCC3(CC2)CN(CC(C)c2ccccc2)C(=O)O3)cs1 (stereo not drawn)	nt	nt	9.3%	nt	nt	nt
CN(C(=O)c1ccoc1)c1ccc2ccccc2c1	12.4	13µM*	-12.2%	-3.3%	-25.4%	?
Brc1ccc(/C=N/Nc2ccccc2)cc1	8.3	?	44.7µM*	?	?	-25.8%
CC(C)C[C@@H]1CN=C(N)N1C[C@@H]1CCCN1C[C@H](C)N1C[C@@H](Cc2ccccc2)N(CCc2ccc(Cl)c(Cl)c2)C1=N	0.0	18.4µM*	nt	0.2%	-2.7%	?
O=C(COc1ccc(Cl)cc1)N1CCN(C(=O)c2cccs2)CC1	-73.2*	-16.3%	2.1%	2.4%	-9.5%	-27.0%
COc1ccc(CNCCc2ccc([N+](=O)[O-])cc2)c(OC)c1OC	-4.9	6.51µM*	7.94µM*	-17.7%	-14.5%	20.6µM*
COc1cccc(NC(=O)CCC(=O)Nc2ccc3nc(N4CCOCC4)cc(C)c3c2)c1	-3.1	?	?	7.3%	0.6%	14.6µM*
CC(=O)c1ccc(N2CCC(c3cc(-c4ccc(Cl)cc4)n[nH]3)CC2)c([N+](=O)[O-])c1	24.9	7.31µM*	nt	?	?	4.61µM*
Cc1ccc(C)c(NC(=S)NNC(=O)c2csc(C)c2C)c1	-0.8	?	-20.9%	12.7%	7.7%	?
Cc1cc(=O)n(C(C)C(=O)N2CCCc3ccccc32)c2c1c(C)nn2-c1ccccc1 (stereo not drawn)	nt	16.4µM*	-25.4%	nt	nt	?
CCNc1nccc(N2CCC(CC(=O)NCc3ccccc3F)CC2)n1	nt	nt	-5.0%	nt	nt	nt
O=C(c1ccc(F)c(F)c1)N1CCN(c2cc(-c3ccc(Cl)cc3)[nH]n2)CC1	nt	nt	40.3%	nt	nt	nt
Clc1ccc(C(c2cccs2)N2CCNCC2)cc1 (stereo not drawn)	-50.2*	13µM*	-13.2%	-11.1%	?	18.4µM*
Cc1c(C(=O)Nc2cccc(C(F)(F)F)c2)oc2ccc(S(=O)(=O)N(C)C3CCCCC3)cc12	nt	11.6µM*	0.0%	nt	nt	13µM*
O=C(COC(=O)c1cccc(NS(=O)(=O)c2ccc(F)c(F)c2)c1)NC(=O)NC1CCCCC1	-19.7	?	-7.7%	?	?	16.4µM*
SMILES	IL1B secr inh	TDP1 cell CPT	12-LOX inh	HT1080NT lethal	HT1080 IDH1KD tx	TDP1 cell noCPT
OC1(c2cccnc2)CCN(Cc2ccc3c(c2)CN(Cc2ccc(F)c(F)c2)CCO3)CC1	nt	-5.8%[9.04 µM]	8.4%	nt	nt	11.6µM*
CCN(CC)CCNC(=O)c1cc(-c2ccco2)nc2ccccc12	-7.8	28.5%	?	-11.1%	-5.3%	-18.5%
COc1ccccc1-c1ccc2ncnc(NC3CCNCC3)c2c1	nt	?	-11.8%	nt	nt	-28.5%
Cc1c(C(=O)N(C)C2CCCCC2)sc2ncnc(N3CCN(c4ccccc4F)CC3)c12	0.0	18.4µM*	nt	-27.6%	-22.6%	18.4µM*
CC1CCCCC1NC(=O)c1cc2c(=O)n3ccccc3nc2n1C (stereo not drawn)	18.1	23.1µM*	18.3%	1.0%	-2.9%	16.4µM*
CC(C)CNC(=O)C1(C)CCCN1Cc1ccc(OC(F)(F)F)cc1 (stereo not drawn)	14.2	?	-16.2%	-25.9%	2.1%	?
O=C(O)c1cc(S(=O)(=O)N2CCN(C(c3ccccc3)c3ccccc3)CC2)ccc1Cl	4.7	14.2%	39.8µM*	-13.6%	-18.5%	27.8%
O=C(Oc1c(-c2ccccc2)c(=O)n2c3c(cccc13)CC2)c1ccco1	5.0	0.3%	0.0%	-9.4%	-21.0%	?
COc1ccccc1N(CC(=O)NC1CCCC1)C(=O)c1csnn1	5.3	1.8%	0.0%	15.5%	20.8%	?
O=C(C(Sc1nc2cc(S(=O)(=O)N3CCCCC3)ccc2o1)c1ccccc1)N1CCCC1 (stereo not drawn)	nt	nt	-25.9%	nt	nt	nt
COc1cc(C(=S)N2CCOCC2)cc(OC)c1OS(=O)(=O)c1ccc(C)cc1	-2.8	-9.4%	-9.0%	5.0%	2.4%	3.0%
COc1ccccc1C(=O)N1CCCC2(CNc3ccccc3[S+](=O)([O-])N2)C1 (stereo not drawn)	nt	nt	1.5%	nt	nt	nt
Nc1nc(CN2CCN(c3cccc(C(F)(F)F)c3)CC2)nc(N2CCCc3ccccc32)n1	nt	nt	-12.7%	nt	nt	nt
O=C(NCc1ccccc1)c1ccccc1NC(=O)C1CCC1	nt	nt	4.9%	nt	nt	nt
Cc1c(Cl)cccc1N=C(N)N=C(N)N	-5.1	?	5.7%	3.1%	12.5%	23.1µM*
CCCCOCCCNC(=O)C[C@@H]1C[C@@]2(C(=O)OCC)CCC=C2N(Cc2ccccc2)C1=O	-4.5	?	8.9%	12.7%	17.0%	?
CC1=NN(c2ccc(F)cc2)C(=O)C1C(c1cccc(O)c1)c1c(C)[nH]n(-c2ccc(F)cc2)c1=O (stereo not drawn)	46.8	?	149.5%	?	-19.4%	?

Screens from PubChem BioAssay.
